Experimental data from PubChem BioAssay AID743314 (Broad Institute, 2014).
Results with a measured potency or affinity are listed apart. Inconclusive results are not listed. The source made the active and inactive calls.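 Rule for the calls: active = fitted half-maximal concentration no higher than twice the top tested dose, in every repeat run; inconclusive = repeat runs disagree, poor fit, or flat partial inhibition; inactive = the rest.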

biological target: Endoplasmic reticulum aminopeptidase 1 (Homo sapiens) (UniProt Q9NZ08); test: ERAP1 aminopeptidase inhibitors, dose response, biochemical, cherry-pick, set 2, plate reader (AID 743314); conditions: Recombinant ERAP1, Leu-AMC fluorescence, 60 min; series mostly up to 11 µM
Sequence (Q9NZ08 whole entry, looked up): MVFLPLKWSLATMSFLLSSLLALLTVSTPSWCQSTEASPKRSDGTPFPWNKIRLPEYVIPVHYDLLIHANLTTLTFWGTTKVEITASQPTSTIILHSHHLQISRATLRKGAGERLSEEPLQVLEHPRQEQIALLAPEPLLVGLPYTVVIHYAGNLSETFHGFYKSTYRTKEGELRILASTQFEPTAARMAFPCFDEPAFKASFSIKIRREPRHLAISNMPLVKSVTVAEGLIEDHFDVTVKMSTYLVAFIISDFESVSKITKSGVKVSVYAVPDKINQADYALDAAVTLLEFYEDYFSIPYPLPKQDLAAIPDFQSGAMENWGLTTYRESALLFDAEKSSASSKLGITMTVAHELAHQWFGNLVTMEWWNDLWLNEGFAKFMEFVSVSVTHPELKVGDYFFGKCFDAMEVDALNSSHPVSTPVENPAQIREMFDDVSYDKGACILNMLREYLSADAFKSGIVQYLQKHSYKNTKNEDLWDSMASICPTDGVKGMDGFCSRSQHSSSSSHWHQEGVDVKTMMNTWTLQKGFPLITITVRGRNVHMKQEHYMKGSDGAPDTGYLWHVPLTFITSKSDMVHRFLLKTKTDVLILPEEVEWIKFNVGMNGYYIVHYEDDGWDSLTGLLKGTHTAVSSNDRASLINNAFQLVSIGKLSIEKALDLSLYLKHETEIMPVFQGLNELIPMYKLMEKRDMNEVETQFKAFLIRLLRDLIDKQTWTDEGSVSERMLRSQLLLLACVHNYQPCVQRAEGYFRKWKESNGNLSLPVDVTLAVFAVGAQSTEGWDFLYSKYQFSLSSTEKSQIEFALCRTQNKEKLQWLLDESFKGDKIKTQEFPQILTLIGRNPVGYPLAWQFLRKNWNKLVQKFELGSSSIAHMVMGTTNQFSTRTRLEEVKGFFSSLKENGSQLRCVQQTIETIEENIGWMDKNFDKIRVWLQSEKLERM

outcome, inactive:
CCCNC(=O)C[C@@H]1CC[C@@H]2[C@H](COC[C@H](O)CN2C(=O)Nc2cccc(Cl)c2)O1
CCc1ccccc1NC(=O)CCC(=O)N1CCN(C(C)=O)CC1
C[C@@H]1CN([C@H](C)CO)C(=O)c2cccc(NC(=O)Nc3ccc(C(F)(F)F)cc3)c2O[C@@H]1CN(C)C
CSc1cccc(NC(=O)CCCNC(=O)c2ccc(Cl)cc2)c1
C[C@@H]1CN([C@H](C)CO)C(=O)c2cc(NS(=O)(=O)c3ccc(Cl)cc3)ccc2O[C@@H](C)CCCCO[C@@H]1CN(C)C
C=CCn1nnnc1SCC(=O)Nc1cccc(C(F)(F)F)c1
O=C(C[C@H]1CC[C@@H]2[C@H](COC[C@@H](O)CN2C(=O)Nc2cccc(Cl)c2)O1)N1CCCCC1
COc1ccccc1-c1cc(-c2ccccc2)nc(SCC(=O)O)c1C#N
COc1ccc(C#Cc2cccc(-c3nc(C(=O)N4CCN(C)CC4)cc4c3[C@@H](CCO)N(S(=O)C(C)(C)C)C4)c2)cc1OC (stereo partly drawn)
C[C@@H]1CCCCO[C@H](CN(C)C)[C@@H](C)CN([C@H](C)CO)C(=O)c2cc(NS(=O)(=O)c3ccc(Cl)cc3)ccc2O1
Cc1noc(C)c1NC(=O)N(C)C[C@@H]1Oc2c(NC(=O)Nc3ccc(F)cc3)cccc2C(=O)N([C@@H](C)CO)C[C@H]1C
C[C@@H]1CN([C@@H](C)CO)C(=O)c2cc(NS(=O)(=O)c3ccc(Cl)cc3)ccc2O[C@@H](C)CCCCO[C@H]1CN(C)C
CN(C(=O)CSc1nnc(C(F)(F)F)n1C)c1c(N)n(Cc2ccccc2)c(=O)[nH]c1=O
COc1ccc(NC(=O)Nc2cccc3c2O[C@H](CN(C)Cc2ccc(C(=O)O)cc2)[C@H](C)CN([C@@H](C)CO)C3=O)cc1
C[C@@H]1CN([C@@H](C)CO)C(=O)c2cccc(NC(=O)c3cnccn3)c2O[C@H]1CN(C)Cc1ccc(Cl)c(Cl)c1
COc1ccc(CN(C)C[C@@H]2Oc3c(NC(=O)NC4CCCCC4)cccc3C(=O)N([C@H](C)CO)C[C@H]2C)cc1
CCCC(=O)Nc1ccc2c(c1)OC[C@@H](C)N(CC1CCOCC1)C[C@H](C)[C@@H](OC)CN(C)C2=O
C[C@@H]1CCCCO[C@H](CN(C)Cc2ccc(C(=O)O)cc2)[C@H](C)CN([C@@H](C)CO)C(=O)c2cc(NC(=O)Nc3ccc(C(F)(F)F)cc3)ccc2O1
CC(=O)Oc1cc2oc(=O)cc(C)c2cc1Cl
COc1ccc(CN(C)C[C@@H]2OCCCC[C@H](C)Oc3ccc(NS(=O)(=O)c4cccs4)cc3C(=O)N([C@@H](C)CO)C[C@H]2C)cc1
C[C@@H]1CN([C@H](C)CO)C(=O)c2cc(NC(=O)CCN3CCOCC3)ccc2O[C@H]1CN(C)S(=O)(=O)c1ccccc1
COc1ccc2c3c([nH]c2c1)[C@@H](CO)N(C(C)=O)CC31CN(S(=O)(=O)c2cccs2)C1
COc1ccc(-c2cc(=O)oc3cc(OC(C)C(=O)NC(Cc4c[nH]c5ccc(O)cc45)C(=O)O)ccc23)cc1 (stereo not drawn)
C[C@@H]1CN([C@H](C)CO)C(=O)c2cc(NC(=O)CCN3CCOCC3)ccc2O[C@@H]1CN(C)S(=O)(=O)c1ccccc1
CCN1CCN(CCCNC(=O)c2cc3c(s2)-c2ccccc2OC3)CC1
CCN(CC)CCNC(=O)c1ccc(NC(=O)c2ccc(-n3cncn3)c([N+](=O)[O-])c2)cc1
CCN1CCCC1CNS(=O)(=O)c1cccc(C(F)(F)F)c1 (stereo not drawn)
CC(=O)N1CC[C@@H]2[C@H]1c1cc(-c3ccc(C#N)cc3)ccc1N(C)[C@H]2CO
CCC(C)N(C(=O)COC(=O)c1nc2nc(C)cc(C)n2n1)C1CCS(=O)(=O)C1 (stereo not drawn)
CN(C)C(=O)[C@@H]1[C@@H](CO)[C@@H]2Cn3c(ccc(/C=C/c4ccccc4)c3=O)[C@@H]2N1C(=O)c1cnccn1
CCc1nnc(NC(=O)c2cc(S(=O)(=O)N3CCOCC3)ccc2N2CCCCC2)s1
CCN(CC)CCCN=C1N[C@@H](c2cccc(C(F)(F)F)c2)C(C(=O)OC)=C(C)N1CC
Cc1noc(C)c1NC(=O)N(C)C[C@@H]1Oc2c(NC(=O)Nc3ccc(F)cc3)cccc2C(=O)N([C@@H](C)CO)C[C@@H]1C
